Source: PubChem BioAssay (NCATS)
Inconclusive results are not listed. Calls of active or inactive are those of the source. The call rests on the fitted dose curve; in most records, active means well fitted inhibition curve with a large enough effect; inconclusive means small, poorly fitted or top-dose-only effect; inactive means flat fitted curve, though single readings scatter.

Experiments:
CRL-7250 [1] = assay: Cytotoxic Profiling of Annotated Libraries Using Quantitative High-Throughput Screening (AID 1296008); conditions: Five cell lines viability, CellTiter-Glo ATP luminescence, 48-72 h; max response: hits give low values; on max response: on the % scale 0 is the no-effect control and ±100 the full control effect
In short: (§1)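 Cells exposed to compounds for 48 or 72 hr at 37 degrees Celsius. Viability read as ATP-coupled luminescence with CellTiter-Glo after 10 min at room temperature.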

HEK293 = assay: as above; conditions: Five cell lines viability, CellTiter-Glo ATP luminescence, 48-72 h; max response: hits give low values
In short: as §1

HaCat [2] = assay: as above; conditions: Five cell lines viability, CellTiter-Glo ATP luminescence, 48-72 h; max response: hits give low values
In short: as §1

KB-3-1 = assay: as above; conditions: Five cell lines viability, CellTiter-Glo ATP luminescence, 48-72 h; max response: hits give low values
In short: as §1

NIH3T3 = assay: as above; conditions: Five cell lines viability, CellTiter-Glo ATP luminescence, 48-72 h; max response: hits give low values
In short: as §1

CRL-7250 [3] = assay: qHTS assay to identify novel small-molecules to repurpose for Merkel cell carcinoma treatment (AID 1296009); conditions: MCC and control cell lines, CellTiter-Glo viability, 72 h; at 44.8 µM (top of the series) unless noted
In short: (§2)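 Dose-response viability screen; 72 hr exposure at 37 degree celsius; CellTiter-Glo added, 10 min room temperature, luminescence read; RLUs scaled between no-cell and DMSO wells.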

HACAT [4] = assay: as above; conditions: MCC and control cell lines, CellTiter-Glo viability, 72 h; at 44.8 µM (top of the series) unless noted
In short: as §2

HEK293T = assay: as above; conditions: MCC and control cell lines, CellTiter-Glo viability, 72 h; at 44.8 µM (top of the series) unless noted
In short: as §2

MCC-13 = assay: as above; conditions: MCC and control cell lines, CellTiter-Glo viability, 72 h
In short: as §2

MCC-26 = assay: as above; conditions: MCC and control cell lines, CellTiter-Glo viability, 72 h
In short: as §2
Further: nearly all actives have a fitted effect of over 60% in size.
Potency means the concentration at half of the fitted maximal effect.

COc1cc(CCNCc2ccccc2O)c(OC)cc1C#N
inactive: outcome (CRL-7250 [1]) | max response (HEK293) 2.88% | outcome (HaCat [2]) | outcome (KB-3-1) | max response (NIH3T3) 4.5% | outcome (CRL-7250 [3]) | outcome (HACAT [4])

Cc1cccc(NC(=O)N[C@@H]2N=C(c3ccccc3)c3ccccc3N(C)C2=O)c1
inactive: outcome (CRL-7250 [1]) | max response (HEK293) -5.08% | outcome (HaCat [2]) | max response (KB-3-1) 9% | outcome (NIH3T3) | outcome (CRL-7250 [3]) | outcome (HACAT [4])

CC[C@H]1CN2CC[C@H]1C[C@@H]2[C@@H](O)c1ccnc2ccc(OC)cc12
inactive: outcome (CRL-7250 [1]) | outcome (HEK293) | outcome (HaCat [2]) | max response (KB-3-1) 5.11% | outcome (NIH3T3) | outcome (CRL-7250 [3]) | outcome (HACAT [4]) | outcome (HEK293T)

CCc1c(C(=O)C(N)=O)c2c(OCC(=O)OC)cccc2n1Cc1ccccc1
inactive: outcome (CRL-7250 [1]) | outcome (HEK293) | max response (HaCat [2]) -4% | outcome (KB-3-1) | max response (NIH3T3) -0.844% | outcome (CRL-7250 [3]) | outcome (HEK293T)

OCCCCC#Cc1cncc(OC[C@@H]2CCN2)c1
inactive: outcome (CRL-7250 [1]) | max response (HEK293) -3.98% | outcome (HaCat [2]) | max response (KB-3-1) -3.78% | outcome (NIH3T3) | outcome (CRL-7250 [3]) | outcome (HACAT [4])

COc1c(C(C)C)cc2c(c1O)[C@@]1(C(=O)O)CCCC(C)(C)C1CC2 (stereo not given in full)
inactive: outcome (CRL-7250 [1]) | outcome (HEK293) | max response (HaCat [2]) 0.977% | outcome (KB-3-1) | max response (NIH3T3) 0.972% | outcome (CRL-7250 [3]) | outcome (HEK293T)

Cn1ncnc1COc1nn2c(-c3c(F)cccc3F)nnc2cc1C1CCC1
inactive: outcome (CRL-7250 [1]) | outcome (HEK293) | outcome (HaCat [2]) | outcome (KB-3-1) | max response (NIH3T3) 2.04% | outcome (CRL-7250 [3]) | outcome (HACAT [4]) | outcome (HEK293T)

COC1CC(=O)C23C(=O)NC(CC(C)C)C2C(C)=C(C)C(OO)C3/C=C(\C)CCC(O)C1O (stereo not given)
inactive: outcome (CRL-7250 [1]) | max response (HEK293) 3.17% | outcome (HaCat [2]) | outcome (NIH3T3) | outcome (CRL-7250 [3]) inactive [at 17.4 µM] | outcome (HACAT [4]) inactive [at 17.4 µM]

COC1CC(OC2CCC3(C)C(=CCC4C3CCC3(C)C(C(C)OC5OC(COC6OC(CO)C(O)C(O)C6O)C(O)C(O)C5O)CCC43O)C2)OC(C)C1OC1OC(C)C(O)C(OC)C1O (stereo not given)
inactive: max response (CRL-7250 [1]) -7.32% | max response (HEK293) -6.75% | outcome (HaCat [2]) | max response (KB-3-1) 9.26% | outcome (NIH3T3) | outcome (HACAT [4]) inactive [at 9.27 µM]

C=C[C@H]1[C@H](O[C@@H]2O[C@H](CO)[C@@H](O)[C@H](O)[C@H]2O)OC=C2C(=O)OCC[C@H]21
inactive: max response (CRL-7250 [1]) -1.15% | outcome (HEK293) | max response (HaCat [2]) 1.24% | outcome (KB-3-1) | outcome (NIH3T3) | outcome (HEK293T)

CCCCCOc1cc2c(cc1-c1cc(/C=C/C(=O)O)ccc1O)C(C)(C)CCC2(C)C
inactive: max response (CRL-7250 [1]) -2.58% | outcome (HEK293) | outcome (HaCat [2]) | outcome (KB-3-1) | max response (NIH3T3) -4.13% | outcome (HACAT [4]) | outcome (HEK293T)

C=CC(C)(O)CC/C=C(\C)C(=O)O[C@H]1[C@H](O)[C@@H](CO)O[C@@H](OC(=O)[C@]23CCC(C)(C)CC2C2=CCC4[C@@]5(C)CC[C@H](O[C@@H]6O[C@H](CO[C@@H]7OC[C@H](O)[C@H](O)[C@H]7O[C@@H]7OC[C@@H](O)[C@H](O)[C@H]7O)[C@@H](O)[C@H](O)[C@H]6O)C(C)(C)C5CC[C@@]4(C)[C@]2(C)CC3)[C@@H]1OC1OC(C)C(O[C@@H]2OC[C@@H](O)[C@H](O[C@@H]3OC[C@@H](O)[C@H](O)[C@H]3O)[C@H]2O)C(O)C1O (stereo not given in full)
inactive: max response (CRL-7250 [1]) -5.86% | max response (HEK293) 0.313% | outcome (HaCat [2]) | max response (KB-3-1) -0.269% | outcome (NIH3T3) | outcome (HACAT [4]) inactive [at 9.27 µM]

CN1C(=O)c2ccccc2NC(=O)C1Cc1ccccc1 (stereo not given)
inactive: max response (CRL-7250 [1]) 3.07% | outcome (HEK293) | max response (HaCat [2]) 2.89% | max response (KB-3-1) 3.82% | max response (NIH3T3) -1.81% | outcome (HEK293T)

CC(C)=C1CC[C@]23CO[C@H](C2)[C@@](O)(C(=O)O)CCC13 (stereo not given in full)
inactive: max response (CRL-7250 [1]) 4.82% | outcome (HEK293) | max response (HaCat [2]) -7.37% | max response (KB-3-1) 4.44% | max response (NIH3T3) 1.86% | outcome (HEK293T)

CCC(C)(C#N)O[C@@H]1O[C@H](CO)[C@@H](O)[C@H](O)[C@H]1O (stereo not given in full)
inactive: max response (CRL-7250 [1]) -24.5% | outcome (HEK293) | outcome (HaCat [2]) | outcome (KB-3-1) | outcome (NIH3T3) | outcome (HACAT [4]) | outcome (HEK293T)

C[CH2][Hg][S]c1ccccc1C(=O)O
active: Potency (CRL-7250 [1]) 16.8 µM | Potency (KB-3-1) 7.31 µM | Potency (MCC-13) 15 µM | Potency (MCC-26) 15 µM
